# Data as given in PubChem BioAssay AID488890 (Southern Research Specialized Biocontainment Screening …, 2010).
# Screen size: about 320,000 compounds; about 1,300 (0.41%) were called active. Another 3% or so got no clear call; they are omitted. How the calls were made is not given here. The list is a sample of the results. Results with a measured potency or affinity are listed apart.
# Assay: growth inhibition of non-replicating M. tuberculosis (AID 488890);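 further: plate controls were DMSO cells for no effect and high antibiotic wells for full effect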
# Details: Mycobacterium tuberculosis non-replicating, at 25 µM, stronger effect = higher value
row,Structure (SMILES),inhibition
1,CC(OC(=O)C1CCN(S(=O)(=O)c2ccc(Cl)cc2)CC1)C(=O)NC1CCCCC1C (centres undefined),17.7%
2,COc1ccc(-c2sc3ccc(N4CCOCC4)cc3c2C#Cc2ccsc2)cc1,36.8%
3,COc1cccc(C2C(C(=O)OC(C)C)=C(C)N=c3s/c(=C\c4ccc(C(=O)O)cc4)c(=O)n32)c1 (centres undefined),-6.22%
4,COc1ccc(NC(=S)N2CCNC(=O)C2CC(=O)Nc2cccc(Cl)c2C)cc1 (centres undefined),51.6%
5,Cc1ccc([N+](=O)[O-])cc1N=Nc1c(C)[nH]n(C(N)=S)c1=O,-4.79%
6,CC(=O)Nc1ccc(N=Nc2c(C)[nH]n(C(N)=S)c2=O)cc1,-7.76%
7,CC(=O)N(C)c1ccc(N=Nc2c(C)[nH]n(C(N)=S)c2=O)cc1,-34.4%
8,CCN(CC)S(=O)(=O)c1ccc(N=Nc2c(C)[nH]n(C(N)=S)c2=O)cc1,-7.96%
9,O=C(Cn1nc(Cc2cccnc2)c2ccccc2c1=O)N1CCN(c2ccccn2)CC1,2.03%
10,Cc1ccccc1CNC(=O)C(=O)NCC1OCCCN1S(=O)(=O)c1ccc(F)cc1C (centres undefined),16.5%
11,Cc1cc(C)n2nc(SCC(=O)c3cc(C)n(-c4cc(C)on4)c3C)nc2n1,35.9%
12,NC(=O)NCC12CC3CC(CC(C3)C1)C2,-1.98%
13,CNC(=O)COc1ccc(S(=O)(=O)N2CCCC2)cc1,-27.9%
14,O=C(O)COc1ccc(S(=O)(=O)N2CCCC2)cc1,-9.2%
15,COc1cccc(-c2cn(-c3cccc(C(F)(F)F)c3)c(=S)[nH]2)c1,5.54%
16,COC(=O)c1ccc2nccnc2c1,-20.4%
17,Cc1cccc(OC(=O)c2cccnc2)c1,74.1%
18,CN(Cc1ccccc1)C(=O)c1ccc(NC(=O)c2ccccc2)cc1,-0.423%
19,Cn1c(-c2ccccc2)cc2ccccc21,-0.86%
20,Cc1ccc(CNc2ccc([N+](=O)[O-])cc2C(N)=O)cc1,-0.61%
21,CCOc1c(C(N)=O)cc([N+](=O)[O-])cc1[N+](=O)[O-],7.1%
22,COc1ccc(CCNC(=O)c2cc3cc(F)ccc3nc2C)cc1OC,2.52%

row,Structure (SMILES),inhibition
1,O=C(O)CCCN=CC1=C(O)CNC1=O,2.02%
2,COc1ccccc1-c1coc2cc(OC(=O)N3CCOCC3)ccc2c1=O,17.2%
3,COc1ccc(-c2oc3ccccc3c(=O)c2OC(C)=O)cc1,64.7%
4,COc1ccccc1-c1coc2cc(OC(=O)/C=C/c3ccccc3)ccc2c1=O,33.4%
5,COc1ccccc1Oc1coc2cc(OCC(N)=O)ccc2c1=O,32.8%
6,COc1ccc(-c2oc3ccccc3c(=O)c2OCC(=O)O)cc1,6.78%
7,CCOc1ccccc1Oc1coc2cc(OCC(=O)O)ccc2c1=O,-6.12%
8,CCC(=O)NCCNc1ccc([N+](=O)[O-])cn1,-5.26%
9,Cc1onc(C(N)=O)c1C(=O)Nc1ncc(C(F)(F)F)cc1Cl,-30.8%
10,Cc1ccc(C(=O)N2CCN(c3ccccc3F)CC2)cc1NC1=NC2CS(=O)(=O)CC2S1 (centres undefined),-2.79%
11,CC(Cc1cccs1)NC(=O)Nc1cccc(Cl)c1 (centres undefined),48.3%
12,CC(Cc1cccs1)NC(=O)c1cccs1 (centres undefined),75.3%
13,CNc1ccc(C2(O)C(=O)c3ccccc3C2=O)cc1,50.8%
14,CCN(c1ccc(NC(=O)COC(=O)c2ccc(S(=O)(=O)N3CCCC3)cc2)cc1)C(C)C,11.1%
15,COC(=O)/C(=C1/Oc2ccc(C(C)(C)C)cc2S1)C(F)(F)F,32.3%
16,COC(=O)/C(=C1/Oc2ccc(C)cc2S1)C(F)(F)F,6.15%
17,CC(=O)c1cccc(NC(=O)CN(C)S(=O)(=O)c2ccccc2)c1,1.23%
18,CC[C@H](C)[C@H](NC(=O)[C@H](Cc1ccc(O)cc1)NC(=O)[C@@H](N)C(C)C)C(=O)N[C@@H](Cc1cnc[nH]1)C(=O)N1CCC[C@H]1C(=O)N[C@@H](Cc1ccccc1)C(=O)O,-4.04%
19,CN(C)S(=O)(=O)c1ccc(N2CCCC2)c(C(=O)NNC(=O)c2ccccc2)c1,37.4%
20,COc1cc(/C=N/Nc2nc(C)cc(C)n2)ccc1OC(=O)c1ccco1,23.8%
21,O=c1oc(-c2cccs2)nc2ccc(Cl)cc12,79.1%
22,O=c1cc(-c2cccs2)oc2ccc(Cl)cc12,19.9%

row,Structure (SMILES),inhibition
1,CC(NC(=O)CCNC(=O)c1ccco1)c1ccccc1 (centres undefined),-4.55%
2,CCCCCCC1CC(CC(=O)Nc2ccc([N+](=O)[O-])cc2)C(=O)O1 (centres undefined),46%
3,CCCCCC1CC(CC(=O)Nc2ccc([N+](=O)[O-])cc2)C(=O)O1 (centres undefined),29.9%
4,OCCCC1CCCN(Cc2cn[nH]c2-c2ccc(F)cc2F)C1 (centres undefined),-4.41%
5,COc1ccc(CC(=O)Nc2ccc(N3CCCCC3)cc2)cc1,10.3%
6,O=C(O)Cc1ccc(NC(=O)Nc2ccc3c(c2)OCO3)cc1,-6.44%
7,CC1=NN(Cc2cc(C(C)(C)C)c(O)c(C(C)(C)C)c2)C(=O)C1,-2.66%
8,CC(C)(C)c1cc(CN2CCCCC2)cc(C(C)(C)C)c1O,16.6%
9,CC(C)(C)c1cc(C(=S)N2CCN(CCO)CC2)cc(C(C)(C)C)c1O,19.5%
10,OC1CCN(Cc2ccc3ccccc3c2)CC1,12.5%
11,OC1CCN(Cc2cccc(Oc3ccccc3)c2)CC1,-6.53%
12,OCCN1CCN(Cc2ccc3ccccc3c2)CC1,0.76%
13,COCCCn1c(C)nnc1SCC(=O)NNC(=O)COc1ccc(Cl)cc1,0.75%
14,CSc1ccccc1C(=O)NCCSC(C)(C)C,-2.18%
15,COc1ccccc1NC(=O)COc1ccc(/C=N/NC(=O)CSCc2cc(C)cc(C)c2)cc1,8.98%
16,CN(C)c1ccc(C(=O)Nc2ccc(O)c3c(=O)cc(-c4ccccc4Cl)oc23)cc1,7.25%
17,O=C(Cn1cncn1)c1ccc(Cl)cc1,-4.45%
18,CC1=NN(C(=O)Cc2ccccc2)C(O)(c2ccccc2)C1 (centres undefined),7.51%
19,CC1=NN(C(=O)COc2ccccc2)C(O)(c2cccnc2)C1 (centres undefined),-18.8%
20,CCOC(=O)N1N=C(C)CC1(O)c1ccc(Cl)cc1 (centres undefined),-5.02%
21,CCC1=NN(C(=O)COc2ccccc2C)C(O)(c2ccncc2)C1 (centres undefined),-19%
22,COc1ccc(C(=O)Nc2ccc3nc(N4CCN(C)CC4)cc(C)c3c2)c(OC)c1,76%

row,Structure (SMILES),inhibition
1,CCc1nonc1NC(=O)c1oc2ccc(F)cc2c1C,-7.95%
2,CN1CCN(S(=O)(=O)c2ccc(NS(=O)(=O)c3ccccc3)cc2)CC1,2.91%
3,CC1CC(C)CN(C(=O)c2ccc(S(=O)(=O)N3CCCC3)cc2)C1 (centres undefined),62.4%
4,Cc1cc(C(F)(F)F)nc(SCC(=O)c2cccc([N+](=O)[O-])c2)n1,14.9%
5,O=C(COC(=O)c1ccc(Cl)c(S(=O)(=O)N2CCOCC2)c1)NCc1ccco1,-2.49%
6,O=C(Cc1ccc(-c2ccccc2)cc1)OCC(=O)N1CCCC1=O,16.6%
7,CN(C)c1ccc(-c2sc(Nc3ccccc3)n[n+]2-c2ccc(F)cc2)cc1,60.9%
8,CSc1ccc(-c2sc(Nc3ccccc3)n[n+]2-c2ccc(F)cc2)cc1,20.5%
9,Cc1cc(C(=O)NCCC2=CCCCC2)c(C)o1,15.7%
10,O=C(NCc1ccccn1)C1CCC(CNS(=O)(=O)c2cccc3nsnc23)CC1 (centres undefined),0.68%
11,O=C(Nc1ccccc1O)c1ccc(NS(=O)(=O)c2cccc3cccnc23)cc1,27.4%
12,Cc1ccc(/C=C(\NC(=O)c2ccccc2)C(=O)NC(Cc2ccccc2)C(=O)O)cc1 (centres undefined),-0.85%
13,CC(=O)Nc1ccccc1/C=C/c1ccc2c(C)ccc(O)c2n1,77.9%
14,Cc1ccc(O)c(CO)n1,1.36%
15,CN1CCCN(C(=O)c2ccc(Cl)cc2)CC1,-25.6%
16,Cc1sc2nc(CSc3ccc([N+](=O)[O-])c(C(F)(F)F)c3)[nH]c(=O)c2c1C,-14.8%
17,CCCC1(CCC)NC(=O)N(CC(=O)N2CCN(C(=O)c3ccco3)CC2)C1=O,0.73%
18,CNC(=O)COc1ccc(-c2nn(C)c(=O)c3ccccc23)cc1,-6.01%
19,Cn1nc(-c2ccc(OCC(N)=O)cc2)c2ccccc2c1=O,27.5%
20,CCN1CCN(c2nc(N)c([N+](=O)[O-])c(Nc3cccc(C)c3)n2)CC1,71.8%
21,CCOC(=O)CNC(=O)N1CCc2ccc(NC(=O)c3ccccc3OC)cc2C1,44.4%
22,CCN(C(=O)COC(=O)c1cccc(S(=O)(=O)N2CCOCC2)c1)C1CCS(=O)(=O)C1 (centres undefined),-11%

row,Structure (SMILES),inhibition
1,Cc1cccc2c(=O)cc(C(F)(F)F)[nH]c12,52.3%
2,O=c1cc(C(F)(F)F)[nH]c2ccccc12,-4.11%
3,O=C(O)CCCNS(=O)(=O)c1ccc(NCc2ccccc2)c(C(=O)O)c1,-9.34%
4,CC1=NN(C(=O)c2ccccc2Cl)C(O)(c2cccnc2)C1 (centres undefined),-11.1%
5,COC(=O)C1=NN(C(=O)c2ccc(C)cc2)C(O)(c2ccc(Cl)cc2)C1 (centres undefined),68.2%
6,CC1=NN(C(=O)CCc2ccccc2)C(O)(c2ccncc2)C1 (centres undefined),-17.3%
7,CC1=NN(C(=O)c2ccccc2Br)C(O)(c2cccnc2)C1 (centres undefined),1.25%
8,CCOC(=O)N1N=C(c2ccccc2)CC1(O)C(F)(F)F (centres undefined),-6.72%
9,CCC1(O)CC(C(=O)OC)=NN1C(=O)c1ccccc1 (centres undefined),50.2%
10,Nc1ccc(C(=O)N2N=C(c3ccccc3)CC2(O)C(F)(F)F)cc1 (centres undefined),18.4%
11,O=C(c1ccccc1)N1N=C(c2ccccc2)CC1(O)C(F)(F)F (centres undefined),66.9%
12,CC(=O)Nc1sc(C)c(C)c1C(=O)OCC(=O)Nc1ccccc1,6.17%
13,CSc1ncccc1C(=O)OCc1ccc([N+](=O)[O-])cc1,39.8%
14,COc1ccc(C(=O)N/N=C2\CCc3ccccc32)cc1OC,-1.04%
15,Cc1cccc(NC(=O)C[n+]2ccccc2)c1,16.1%
16,Cc1c(NC(=O)COC(=O)c2cc(-c3ccc(-c4ccccc4)cc3)nc3ccccc23)c(=O)n(-c2ccccc2)n1C,-36%
17,NC(=O)c1nsc(C(=O)N(c2cccc(F)c2)C(C(=O)NCC2CCCO2)c2c[nH]c3ccccc23)c1N (centres undefined),29.5%
18,CC1=NN(C(=O)c2ccco2)C(O)(c2ccccc2)C1 (centres undefined),70.5%
19,O=C(c1ccco1)N1N=C(c2ccc(Cl)cc2)CC1(O)C(F)(F)F (centres undefined),58%
20,O=C(c1ccccc1)N1N=C(c2ccc(F)cc2)CC1(O)C(F)(F)F (centres undefined),67.9%
21,CC1=NN(C(=O)Cc2ccccc2)C(O)(c2cccnc2)C1 (centres undefined),-2.18%
